What all share (set-up): scale not given: direction of the effect not stated beside the values
Experiment [1] has as its target Protein translocase subunit SecA (Escherichia coli (strain K12)) (UniProt P10408). Put plainly: Assay to Identify E. coli SecA ATPase Inhibitors. Format: functional. The following applies: 30 µM.
In experiment [2] the target is T1, Ubiquitin-activating enzyme e1, putative (Leishmania donovani (strain BPK282A1)) (UniProt E9BSI1).
T1 sequence (whole entry): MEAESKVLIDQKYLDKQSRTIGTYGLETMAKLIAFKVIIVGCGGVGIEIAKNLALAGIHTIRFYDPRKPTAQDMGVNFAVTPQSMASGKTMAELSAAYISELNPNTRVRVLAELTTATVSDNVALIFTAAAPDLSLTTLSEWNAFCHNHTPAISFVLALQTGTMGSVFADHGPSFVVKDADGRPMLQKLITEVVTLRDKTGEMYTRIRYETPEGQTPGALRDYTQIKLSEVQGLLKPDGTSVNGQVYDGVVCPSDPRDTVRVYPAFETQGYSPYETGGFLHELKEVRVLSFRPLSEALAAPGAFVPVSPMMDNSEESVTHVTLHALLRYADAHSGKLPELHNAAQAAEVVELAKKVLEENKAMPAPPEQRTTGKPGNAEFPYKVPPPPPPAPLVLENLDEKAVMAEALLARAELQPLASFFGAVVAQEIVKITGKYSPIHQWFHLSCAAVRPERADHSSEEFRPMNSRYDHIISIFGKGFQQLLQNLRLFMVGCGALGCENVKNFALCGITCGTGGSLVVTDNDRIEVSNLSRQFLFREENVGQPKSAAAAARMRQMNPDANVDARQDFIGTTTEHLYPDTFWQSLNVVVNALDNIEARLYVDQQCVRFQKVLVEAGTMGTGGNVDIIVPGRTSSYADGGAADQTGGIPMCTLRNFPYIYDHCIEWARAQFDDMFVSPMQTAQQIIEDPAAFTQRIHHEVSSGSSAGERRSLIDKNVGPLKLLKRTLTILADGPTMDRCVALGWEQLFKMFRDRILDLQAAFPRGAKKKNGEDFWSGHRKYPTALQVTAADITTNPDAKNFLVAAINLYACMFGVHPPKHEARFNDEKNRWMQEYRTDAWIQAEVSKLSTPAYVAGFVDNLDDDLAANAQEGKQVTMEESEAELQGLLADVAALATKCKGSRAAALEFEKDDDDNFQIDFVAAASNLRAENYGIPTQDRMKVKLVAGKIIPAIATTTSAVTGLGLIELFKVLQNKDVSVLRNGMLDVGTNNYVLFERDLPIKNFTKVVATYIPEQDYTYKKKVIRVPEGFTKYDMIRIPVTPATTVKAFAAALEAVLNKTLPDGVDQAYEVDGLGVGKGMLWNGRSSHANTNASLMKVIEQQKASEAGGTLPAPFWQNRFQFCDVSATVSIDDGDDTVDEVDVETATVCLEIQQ
Description: Leishmania donovani Ubiquitin Activating Enzyme (LdE1). Format: functional. Conditions: 30 µM.

In experiment [3] the target is AMP-activated protein kinase, AMPK (Homo sapiens) (UniProt P54646+O43741+P54619+Q9UGJ0+Q9Y478+Q13131+Q9UGI9). Put plainly: AMP-dependent Kinase enzyme assay. An in vitro enzyme assay that detects ADP turnover that is directly proportional to AMPK activity. This uses naive AMPK that is activated during the assay with MK-8722. It counts as functional. The following applies: 30 µM.

Experiment [4] deals with Sialic acid-binding Ig-like lectin 9 (Homo sapiens) (UniProt Q9Y336). Put plainly: Hs-Siglec9 ALPHAscreen SOP 20170721. Conditions: 10 µM.
For experiment [5], the system named is Trypanosoma cruzi. Put plainly: Trypanosoma cruzi phosphomannomutase and mannose-1-phosphate guanylyltransferase assay. The following applies: 10 µM. Format: functional.
In experiment [6] the target is T2, Arginase-2, mitochondrial (Homo sapiens) (UniProt P78540).
T2 sequence (whole entry): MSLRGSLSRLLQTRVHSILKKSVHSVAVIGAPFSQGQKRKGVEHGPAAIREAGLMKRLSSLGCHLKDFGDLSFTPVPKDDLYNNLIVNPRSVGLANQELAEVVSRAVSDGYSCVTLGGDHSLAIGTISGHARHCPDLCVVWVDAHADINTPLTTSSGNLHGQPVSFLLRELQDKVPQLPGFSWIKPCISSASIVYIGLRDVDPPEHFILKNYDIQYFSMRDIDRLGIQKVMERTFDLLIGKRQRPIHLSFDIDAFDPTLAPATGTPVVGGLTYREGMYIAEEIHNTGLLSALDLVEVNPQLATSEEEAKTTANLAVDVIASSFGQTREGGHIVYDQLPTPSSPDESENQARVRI
Put plainly: in vitro enzyme assay to detect the production of urea directly proportional to the activity of Arginase II. Further: in the data most compounds retested in dose-response had high values. It counts as functional. Conditions: 33.3 µM.

For experiment [7], the target named is T3, Proteasome subunit beta (Trypanosoma cruzi) (UniProt O96673).
T3 sequence (whole entry): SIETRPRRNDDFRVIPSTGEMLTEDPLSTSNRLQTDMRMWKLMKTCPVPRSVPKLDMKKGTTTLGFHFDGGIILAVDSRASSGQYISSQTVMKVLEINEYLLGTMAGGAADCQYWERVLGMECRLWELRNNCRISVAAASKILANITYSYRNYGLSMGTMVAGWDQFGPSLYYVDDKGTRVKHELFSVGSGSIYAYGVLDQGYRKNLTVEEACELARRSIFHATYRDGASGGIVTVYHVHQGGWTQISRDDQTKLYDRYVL
Description: Trypanosoma cruzi proteasome chymotrypsin-like activity (TcProtChymo) assay. Further: in the data most compounds retested in dose-response had high values. The following applies: 9.37 µM. Format: functional.

For experiment [8], the species on record is Homo sapiens. Put plainly: To identify inhibition of the IFN signalling (Jak-Stat) pathway via expression of an eGFP reporter gene under the control of an IFN-stimulated response element (ISRE) containing MxA promoter. Format: functional. Conditions: 30 µM. (A reporter such as luciferase makes a cellular process visible.)
In experiment [9] the target is T4, Tyrosyl-tRNA synthetase, putative (Trypanosoma cruzi (strain CL Brener)) (UniProt Q4DSP6).
T4 sequence (whole entry): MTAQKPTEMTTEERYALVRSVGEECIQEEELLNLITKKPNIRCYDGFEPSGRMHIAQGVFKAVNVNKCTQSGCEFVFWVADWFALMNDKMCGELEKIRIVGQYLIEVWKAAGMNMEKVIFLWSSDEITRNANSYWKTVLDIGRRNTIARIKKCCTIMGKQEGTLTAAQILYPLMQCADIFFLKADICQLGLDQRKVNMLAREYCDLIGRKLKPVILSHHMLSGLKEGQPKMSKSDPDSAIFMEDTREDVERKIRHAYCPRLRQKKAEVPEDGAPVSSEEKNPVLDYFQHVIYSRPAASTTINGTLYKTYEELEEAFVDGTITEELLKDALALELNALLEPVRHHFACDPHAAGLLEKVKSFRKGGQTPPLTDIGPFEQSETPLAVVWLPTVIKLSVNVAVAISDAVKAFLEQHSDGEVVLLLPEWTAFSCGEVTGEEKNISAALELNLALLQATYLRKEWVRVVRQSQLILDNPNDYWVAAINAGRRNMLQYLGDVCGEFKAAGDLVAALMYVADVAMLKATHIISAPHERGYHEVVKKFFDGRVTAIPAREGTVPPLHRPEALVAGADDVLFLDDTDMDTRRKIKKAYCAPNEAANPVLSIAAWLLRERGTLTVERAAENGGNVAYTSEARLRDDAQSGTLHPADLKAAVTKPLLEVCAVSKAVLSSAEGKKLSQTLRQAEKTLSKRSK
Description: Trypanosoma cruzi tyrosyl tRNA synthetase (TcYRS) _High Tyrosine SOP. Further: in the data most compounds retested in dose-response had high values. It counts as functional. The following applies: 30 µM.

In experiment [10] the target is T4, Tyrosyl-tRNA synthetase, putative (Trypanosoma cruzi (strain CL Brener)). Put plainly: Trypanosoma cruzi tyrosyl tRNA synthetase (TcYRS) SOP. It counts as functional. Conditions: 30 µM.
Experiment [11] concerns the target Chromo domain-containing protein 1 (Saccharomyces cerevisiae (strain ATCC 204508 / S288c) (Baker's yeast)) (UniProt P32657). Put plainly: ScCHD-1 Enzyme Inhibition Assay. Further: in the data most compounds retested in dose-response had high values. Conditions: 30 µM. Format: functional.

For some of these results: Potency and affinity values are given separately.

Experimental findings from ChEMBL document CHEMBL3988442, “University of Dundee, Small-Polar-MMV Screening Library” (2021) are described below.

Sequence of Sialic acid-binding Ig-like lectin 9 (Homo sapiens) (Q9Y336 whole entry): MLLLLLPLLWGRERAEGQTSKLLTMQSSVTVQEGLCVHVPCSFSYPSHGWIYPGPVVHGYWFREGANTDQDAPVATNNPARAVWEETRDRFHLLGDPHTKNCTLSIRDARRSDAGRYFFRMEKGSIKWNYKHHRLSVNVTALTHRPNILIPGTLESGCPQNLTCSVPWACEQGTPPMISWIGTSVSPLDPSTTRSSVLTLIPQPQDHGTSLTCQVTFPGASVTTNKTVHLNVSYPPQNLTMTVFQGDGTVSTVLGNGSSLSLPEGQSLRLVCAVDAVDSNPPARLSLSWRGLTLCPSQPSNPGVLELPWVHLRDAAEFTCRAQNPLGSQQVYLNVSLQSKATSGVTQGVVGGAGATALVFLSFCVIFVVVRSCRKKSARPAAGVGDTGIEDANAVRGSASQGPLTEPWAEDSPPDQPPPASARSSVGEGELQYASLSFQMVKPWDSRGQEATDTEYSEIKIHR
Sequence of Protein translocase subunit SecA (Escherichia coli (strain K12)) (P10408 whole entry): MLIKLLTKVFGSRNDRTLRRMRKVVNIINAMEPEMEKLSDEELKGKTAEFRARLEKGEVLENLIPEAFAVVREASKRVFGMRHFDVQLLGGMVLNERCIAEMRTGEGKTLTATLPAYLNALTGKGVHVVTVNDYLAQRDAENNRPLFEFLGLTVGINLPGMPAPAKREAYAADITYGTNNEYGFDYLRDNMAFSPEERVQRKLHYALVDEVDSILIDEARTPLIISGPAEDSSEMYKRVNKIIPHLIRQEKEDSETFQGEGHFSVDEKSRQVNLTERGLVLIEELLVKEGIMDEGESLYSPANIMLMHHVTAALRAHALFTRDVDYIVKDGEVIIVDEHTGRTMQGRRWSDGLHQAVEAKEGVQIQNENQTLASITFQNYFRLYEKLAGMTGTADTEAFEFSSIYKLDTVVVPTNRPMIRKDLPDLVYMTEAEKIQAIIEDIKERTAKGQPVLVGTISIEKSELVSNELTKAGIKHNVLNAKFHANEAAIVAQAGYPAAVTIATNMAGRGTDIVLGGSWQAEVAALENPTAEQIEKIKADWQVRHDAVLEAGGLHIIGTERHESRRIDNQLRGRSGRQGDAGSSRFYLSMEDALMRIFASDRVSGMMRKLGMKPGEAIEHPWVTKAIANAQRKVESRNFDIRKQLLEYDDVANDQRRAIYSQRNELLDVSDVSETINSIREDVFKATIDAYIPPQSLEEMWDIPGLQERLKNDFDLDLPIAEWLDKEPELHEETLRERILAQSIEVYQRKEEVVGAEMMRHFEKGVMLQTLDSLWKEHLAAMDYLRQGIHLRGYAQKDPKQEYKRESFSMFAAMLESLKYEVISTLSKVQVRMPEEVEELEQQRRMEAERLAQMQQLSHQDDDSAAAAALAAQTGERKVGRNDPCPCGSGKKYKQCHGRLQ
Sequence of Chromo domain-containing protein 1 (Saccharomyces cerevisiae (strain ATCC 204508 / S288c) (Baker's yeast)) (P32657 whole entry, the tested form may be a part): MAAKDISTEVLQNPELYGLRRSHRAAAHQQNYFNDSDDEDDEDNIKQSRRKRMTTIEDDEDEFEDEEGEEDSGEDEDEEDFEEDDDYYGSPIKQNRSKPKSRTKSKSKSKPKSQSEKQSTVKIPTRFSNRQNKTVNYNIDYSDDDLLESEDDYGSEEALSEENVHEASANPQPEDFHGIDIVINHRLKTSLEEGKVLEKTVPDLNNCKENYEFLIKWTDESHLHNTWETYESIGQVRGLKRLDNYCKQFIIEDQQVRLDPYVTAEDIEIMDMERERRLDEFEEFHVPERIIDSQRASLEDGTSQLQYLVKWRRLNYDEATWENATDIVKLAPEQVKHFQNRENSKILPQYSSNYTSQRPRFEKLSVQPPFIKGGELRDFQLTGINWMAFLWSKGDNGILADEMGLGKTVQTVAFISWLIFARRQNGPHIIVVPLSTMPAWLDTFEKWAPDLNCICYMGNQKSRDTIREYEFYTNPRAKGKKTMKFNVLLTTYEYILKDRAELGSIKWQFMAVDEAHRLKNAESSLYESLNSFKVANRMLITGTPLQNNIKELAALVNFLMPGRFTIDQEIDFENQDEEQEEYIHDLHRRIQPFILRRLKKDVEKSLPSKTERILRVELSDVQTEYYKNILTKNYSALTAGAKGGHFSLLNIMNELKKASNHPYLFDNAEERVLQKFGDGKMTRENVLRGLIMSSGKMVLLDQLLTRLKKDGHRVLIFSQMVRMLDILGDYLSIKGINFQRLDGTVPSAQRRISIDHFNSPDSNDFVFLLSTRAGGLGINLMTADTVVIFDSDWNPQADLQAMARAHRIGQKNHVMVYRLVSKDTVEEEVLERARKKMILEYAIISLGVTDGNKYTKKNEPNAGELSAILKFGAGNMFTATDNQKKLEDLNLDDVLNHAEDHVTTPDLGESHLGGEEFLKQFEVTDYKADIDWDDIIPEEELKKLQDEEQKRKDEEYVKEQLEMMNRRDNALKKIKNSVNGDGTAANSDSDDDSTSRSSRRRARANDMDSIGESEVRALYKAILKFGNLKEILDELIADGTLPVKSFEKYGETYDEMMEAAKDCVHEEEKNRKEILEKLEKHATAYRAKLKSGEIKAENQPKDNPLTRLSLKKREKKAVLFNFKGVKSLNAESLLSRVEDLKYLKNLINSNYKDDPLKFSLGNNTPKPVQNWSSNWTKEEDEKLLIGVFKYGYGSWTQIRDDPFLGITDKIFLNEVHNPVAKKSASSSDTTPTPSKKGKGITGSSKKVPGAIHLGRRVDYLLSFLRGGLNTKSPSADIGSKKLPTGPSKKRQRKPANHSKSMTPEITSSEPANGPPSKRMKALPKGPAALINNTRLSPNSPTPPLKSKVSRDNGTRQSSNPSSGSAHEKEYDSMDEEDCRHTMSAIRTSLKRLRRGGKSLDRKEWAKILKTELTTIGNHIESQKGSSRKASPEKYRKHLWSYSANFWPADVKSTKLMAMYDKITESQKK

Take `CC(C)c1noc(CN(Cc2cccs2)C2CC2)n1`: the Percent Effect in experiment [1] is -4.69%; in [2], -5.2%; in [3], 7.3%; in experiment [4] it was 44.2%; in experiment [5], -5.61%; in experiment [6], 4.14%. Besides, the Percent Effect is 5.16% in experiment [7]; 18.1% in [8]; -4.3% in experiment [9]; -8.64% in experiment [10]; 2.56% in experiment [11].
As for `COc1ccc(N2CCC(C(=O)/N=c3/[nH]ccs3)CC2)nn1`, the Percent Effect was -5.79% in [1]; 1.33% in experiment [2]; 5.74% in [3]; 6.32% in experiment [4]; 0.589% in [5]; -13.9% in [6]. The Percent Effect in experiment [7] was 11.3%; in experiment [8] it was 44.8%; in experiment [9] it was 5.29%; in [10], 12.8%; in experiment [11], -12.7%.
Consider `O=C1CC[C@@H]2[C@@H](CCN2C(=O)c2ccsc2)N1CC1CC1`, for which the Percent Effect in experiment [1] was -4.27%; in [2] it was -2.7%; in experiment [3], 6.58%; in experiment [4] it was -0.934%; in experiment [5], 4.2%; in [6] it was 2.23%. Also, the Percent Effect in experiment [7] is 21.4%; in [8], -14.4%; in experiment [9], 4.32%; in experiment [10] it was 7.69%; in experiment [11], 2.18%.
As for `CC(C)c1nc2n(n1)CC(NCc1ncc(-c3ccccc3)o1)CC2` (stereo unspecified), the Percent Effect was -0.807% in experiment [1]; 2.6% in experiment [2]; -3.44% in [3]; 5.78% in [4]; 4.8% in experiment [5]; 4.84% in experiment [6]. Moreover, the Percent Effect in experiment [7] was 4.12%; in experiment [8], 8.03%; in experiment [9], 2.86%; in [10], 2.35%; in [11] it was -14.2%.
As for `COCC1CN(S(C)(=O)=O)Cc2ncn(CC3CC3)c21` (stereo unspecified), the Percent Effect was -4.92% in experiment [1]; 13.5% in experiment [2]; -0.0233% in experiment [3]; -3.08% in experiment [4]; -5.38% in [5]; 0.248% in experiment [6]. Also, the Percent Effect was 14.2% in experiment [7]; 27.2% in experiment [8]; 4.3% in [9]; 8.64% in experiment [10]; -3.62% in experiment [11].
In the case of `O=c1[nH]c(CCN2CCCC(Cn3cncn3)C2)nc2ccccc12` (stereo unspecified), the Percent Effect in experiment [1] is -4.26%; in experiment [2] it was 13.5%; in [3], 0.62%; in experiment [4] it was 16.8%; in [5], 6.78%; in experiment [6], 0.924%. The Percent Effect in [7] is 2.33%; in [8], 14.5%; in experiment [9], 4.95%; in experiment [10], 11%; in [11] it was -3.63%.
`CCc1ncncc1C(=O)N1CCCN(Cc2ccc(C)cc2)CC1`: the Percent Effect in experiment [1] is -6.16%; in experiment [2], 2.63%; in experiment [3], 1.25%; in experiment [4], -3.26%; in experiment [5] it was -6.44%; in experiment [6] it was -0.36%. Also, the Percent Effect in experiment [7] was 0.592%; in experiment [8], 6.25%; in [9], -2.46%; in [10] it was -13.6%; in [11] it was 6.06%.
As to `CS(=O)(=O)NCc1cnc2n1CCN(Cc1ccsc1)CC2`, the Percent Effect in experiment [1] is 1.5%; in [2] it was 21.9%; in [3], -6.69%; in [4] it was 5.11%; in experiment [5] it was -5.16%; in experiment [6] it was -18%. Moreover, the Percent Effect in experiment [7] is 14.6%; in experiment [8], 18.3%; in experiment [9], 8.33%; in experiment [10], 3.7%; in experiment [11], 0.00549%.
As to `c1csc(CN2CCO[C@H]3[C@H](OCCN4CCCC4)CC[C@@H]32)n1`, the Percent Effect in [1] is -4.05%; in experiment [2], 7.79%; in [3] it was 0.971%; in [4], 16%; in experiment [5], -0.885%; in experiment [6], -57.9%. In addition, the Percent Effect in experiment [7] is 8.15%; in experiment [8] it was 10.2%; in [9], 2.15%; in experiment [10], 11.1%; in experiment [11], -0.273%.
`OCCn1cc(CN2CCN(CCOc3ccccc3)CC2)cn1`: the Percent Effect was -4.31% in experiment [1]; 8.11% in experiment [2]; -1.96% in experiment [3]; 0.413% in [4]; -4.36% in experiment [5]; 1.29% in [6]. The Percent Effect in [7] is 11.3%; in [8], 3.13%; in [9], 2.97%; in experiment [10], 3.66%; in [11] it was -2.48%.
`CCCN1CC(C(=O)Nc2ccccn2)CC1=O` (stereo unspecified): the Percent Effect in [1] was 0.0255%; in experiment [2], 0%; in [3] it was -0.466%; in [4], 5.93%; in [5], 4.83%; in experiment [6] it was 12.4%. The Percent Effect in experiment [7] is 9.31%; in experiment [8] it was 15.4%; in experiment [9], 2.65%; in [10], 7.32%; in experiment [11], -4.7%.
